Test results reported in PubChem BioAssay (NCATS).
Inconclusive results are not listed. Active and inactive are the calls of the source. Calls come from the whole dose curve; as a rule, active = well fitted curve in the direction sought with a large enough effect; inconclusive = small, poorly fitted or top-dose-only effect, or effect the other way, or another doubt; inactive = no such curve, though single readings can be large or run the other way.

Target: Transient receptor potential cation channel subfamily V member 1 (Homo sapiens) (UniProt Q8NER1)
Assay: HTS Assay for Compounds that Act as Enhancers of the Vanilloid Receptor 1 (AID 488979); note: 0% is about no effect
Conditions: TRPV1-expressing cells, enhancer of channel activity, stimulated with capsaicin at EC20; series mostly up to 41.7 µM; activity change, positive = enhancement: at the top concentration
Excerpt: The transient receptor potential ion channel, family V, number 1, (TRPV1) is one of the most important molecular transducers of painful stimuli and a potential target for analgesic drug development. Although recent clinical trials with orthosteric antagonists have not produced a successful drug because of a hyperthermia side effect and their tendency to block thermal noxious pain, this ion channel is undeniably well placed in the pain pathway, and the idea of blocking pain signals before they enter the CNS is an excellent concept and of proven efficacy when TRPV1 agonists are used. We propose a new approach involving allosteric modulation to impose an activity-dependent constraint within the context of inflammation and tissue damage that would alter the responsiveness of the channel in a way that an orthosteric vanilloid antagonist cannot achieve. We believe that the allosteric modulator approach has not been explored for this target.
The main goal of this proposal is to identify additional, new, potent allosteric modulators of TRPV1 that can be used to investigate TRPV1 function. Our recent report provides evidence of proof of concept, but the compounds are just at the edge of utility in terms of potency. […] The question of whether they can be used as analgesic agents is complex, but if suitable compounds are identified then testing for analgesic properties will be conducted.
Upon TRPV1 activation in TRPV1 cells, the channel opens and extracellular cations flow through the channel into the cytosol. A calcium binding dye (Fluo-8) becomes fluorescent when bound to calcium. This dye is pre-loaded into cells and is used as a marker for calcium influx.
The amount of accumulated calcium is precisely quantified using the FDSS kinetic reader and the calcium dye.
For the HTS assay, freshly prepared cells are plated at a density of 2000/well in 3 ul medium in 1536-well plates and cultured overnight at 35.5C. Cells will be loaded with 1 ul of the homogeneous calcium dye (ABD Bioquest) at room temperature for 40 to 90 minutes. Plates will be loaded into the FDSS kinetic reader and a 1 sec / cycle for 10 second baseline signal will be measured. Compound library will then be added with a pintool at 23 nl and measured kinetically for 3 minutes. This portion of the read is considered the agonist portion of the screen. Following the 3 minutes of incubation, an on board pipettor will deliver 1 ul of capsaicin for a final concentration equal to the EC20. Signal will be measured kinetically for an additional 2 minutes. This portion of the read is considered the allosteric enhancer portion of the screen.
The FDSS reader has a standard filter set capable of measuring calcium bound Fluo-8 (ex=480 and em=520 nm).

Transient receptor potential cation channel subfamily V member 1 (Homo sapiens), sequence (Q8NER1 whole entry, looked up): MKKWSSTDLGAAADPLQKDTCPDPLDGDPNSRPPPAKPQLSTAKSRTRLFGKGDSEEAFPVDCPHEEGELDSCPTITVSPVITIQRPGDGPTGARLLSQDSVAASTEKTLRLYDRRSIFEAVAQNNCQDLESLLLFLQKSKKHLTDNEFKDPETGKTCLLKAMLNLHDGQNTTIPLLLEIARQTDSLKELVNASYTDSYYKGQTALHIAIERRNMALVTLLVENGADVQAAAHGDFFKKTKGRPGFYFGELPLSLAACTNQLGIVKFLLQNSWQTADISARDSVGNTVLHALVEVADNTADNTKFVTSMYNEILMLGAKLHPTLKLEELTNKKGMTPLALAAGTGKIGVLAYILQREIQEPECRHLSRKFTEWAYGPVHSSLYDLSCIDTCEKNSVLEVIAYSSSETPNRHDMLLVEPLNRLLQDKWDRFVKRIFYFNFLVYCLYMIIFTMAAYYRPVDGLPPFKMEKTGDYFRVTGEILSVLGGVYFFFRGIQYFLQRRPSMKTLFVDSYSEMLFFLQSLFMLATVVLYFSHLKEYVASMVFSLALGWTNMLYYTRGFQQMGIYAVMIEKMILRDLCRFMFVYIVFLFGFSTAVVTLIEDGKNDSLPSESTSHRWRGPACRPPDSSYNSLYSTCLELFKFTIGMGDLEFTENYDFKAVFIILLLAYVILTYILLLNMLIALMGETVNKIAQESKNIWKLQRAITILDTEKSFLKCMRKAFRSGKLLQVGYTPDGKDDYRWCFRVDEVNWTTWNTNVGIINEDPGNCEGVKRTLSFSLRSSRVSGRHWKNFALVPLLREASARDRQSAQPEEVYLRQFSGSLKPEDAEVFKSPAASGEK

SMILES	activity change, positive = enhancement	outcome
COc1cccc(-c2cc(=O)c3ccccc3o2)c1N	-8.25% (inactive)	–
CC(C)(C)c1ccc(C(O)CCCN2CCC(C(O)(c3ccccc3)c3ccccc3)CC2)cc1 (configuration not stated)	-8.94% (inactive)	–
O=C(O)CCc1nc(-c2ccccc2)c(-c2ccccc2)o1	-6.61% (inactive)	–
Clc1ccc(Cn2c(CN3CCCC3)nc3ccccc32)cc1	-8.48% (inactive)	–
NC(N)=Nc1nc(CSCC/C(N)=N/S(N)(=O)=O)cs1	0.162% (inactive)	–
CCN(CC)C(=O)c1ccc(O)c(OC)c1	4.84% (inactive)	–
Cc1cccc(C)c1OCC(C)N (configuration not stated)	5.86% (inactive)	–
C[N+](C)(C)CCCCCC[N+](C)(C)C	–	inactive
O=c1c(-c2ccc(O)cc2)coc2cc(O)ccc12	2.39% (inactive)	–
NCCS	-6.73% (inactive)	–
CC(=O)N[C@@H](CS)C(=O)O	-6.74% (inactive)	–
CCCNC(=O)NS(=O)(=O)c1ccc(Cl)cc1	4.92% (inactive)	–
CC/C(=C(\c1ccccc1)c1ccc(OCCN(C)C)cc1)c1ccccc1	12.1% (inactive)	–
CC1(C)CCC2=C(O1)c1ccccc1C(=O)C2=O	-16.4% (inactive)	–
CCN(CC)CCOC(=O)c1ccc(N)cc1	6.9% (inactive)	–
CCN1CCC[C@H]1CNC(=O)c1cc(S(N)(=O)=O)ccc1OC	4.99% (inactive)	–
CC(=O)c1ccc(S(=O)(=O)NC(=O)NC2CCCCC2)cc1	-14.2% (inactive)	–
O=C1NC(=O)C(c2ccccc2)(c2ccccc2)N1	8.38% (inactive)	–
COc1ccccc1N1CCN(CCCNc2cc(=O)n(C)c(=O)n2C)CC1	-15.9% (inactive)	–
CCCCC1C(=O)N(c2ccccc2)N(c2ccccc2)C1=O	-2.18% (inactive)	–
CN(C)CCC(c1ccccc1)c1ccccn1 (configuration not stated)	-2.97% (inactive)	–
O=c1cc(-c2ccc(O)cc2)oc2cc(O)cc(O)c12	-3.03% (inactive)	–
CC(C)NCC(O)COc1cccc2[nH]ccc12 (configuration not stated)	-4.9% (inactive)	–
CC(C)OC(=O)C(C)(C)Oc1ccc(C(=O)c2ccc(Cl)cc2)cc1	-5.36% (inactive)	–
O=C1NCC2(CCN(CCc3ccccc3)CC2)O1	3.99% (inactive)	–
COC(=O)[C@@H]1[C@H]2C[C@H]3c4[nH]c5ccccc5c4CCN3C[C@@H]2CC[C@@H]1O	-24.2% (inactive)	–
CC(=O)CCCCn1c(=O)c2c(ncn2C)n(C)c1=O	4.03% (inactive)	–
